# PubChem BioAssay AID1063 (University of Pittsburgh Molecular Library Screening Center, 2008)
# The campaign covered roughly 200,000 compounds. About 18,000 (9%) were called active. Cut-off read from the data, not from the text of the source: active = inhibition above about 50%; inactive = the rest. Shown is part of a subset that was picked to be rich in actives.
# Test: Leishmania major promastigote growth inhibition, primary screen (AID 1063);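 note: promastigotes grown with compound for 44 hours at 28 °C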
# Settings: Leishmania major promastigotes, resazurin fluorescence viability; at 10 µM; hits give high values
row,SMILES,inhibition
1,CC(=O)Nc1ccc(S(=O)(=O)NC2(C(F)(F)F)C(=O)NC(C)=C2C#N)cc1 (stereo not given),-4.23% (inactive)
2,COc1cc(/C=C/C2=CC(C)(C)NC(=S)N2)cc(OC)c1OC,0.1% (inactive)
3,OC(c1nnc(-c2ccccc2)o1)c1cccs1 (stereo not given),0.18% (inactive)
4,O=C1CN(C(=O)COC(=O)c2cnc(Cl)c(Cl)c2)c2ccccc2N1,-5.42% (inactive)
5,COc1ccccc1CNC(=O)C1Cc2ccccc2C(=O)O1 (stereo not given),-1.31% (inactive)
6,CCOC(=O)c1cc2c(=O)n3ccccc3nc2n(CC(C)C)c1=NC(=O)c1c(-c2c(F)cccc2Cl)noc1C,98.8% (active)
7,Cc1ccc(SCCC(=O)Nc2cc(C)on2)cc1,-6.06% (inactive)
8,O=C(COC(=O)c1ccco1)NCc1ccc(Cl)cc1,-4.2% (inactive)
9,Cc1ccc(C(=O)/C=C/c2c(C)nn(-c3ccccc3)c2Cl)cc1,73.7% (active)
10,O=C(NCc1ccccc1)C1=C[C@@H](C2CCCCC2)C[C@@H](OCc2ccc(CO)cc2)O1,50.2% (active)
11,CCn1c(=N)c(C(=O)NCCCOC)cc2c(=O)n3cccc(C)c3nc21,28.4% (inactive)
12,COc1cccc(CC2(CO)CCN(Cc3cnc(-c4cccc(C)c4)nc3)CC2)c1,4.89% (inactive)
13,CN1CCN(Cc2c(O)ccc3c2oc(=O)c2ccccc23)CC1,3.53% (inactive)
14,Cc1cc(NC(=O)CSc2nccn2-c2ccc([N+](=O)[O-])cc2)no1,-2.13% (inactive)
15,COc1ccc(C(=O)CSc2nnnn2C)c(OC)c1,-1.53% (inactive)
16,O=[N+]([O-])c1cccc(/C([O-])=C(/C(=S)Nc2ccccc2F)[n+]2ccccc2)c1,-0.54% (inactive)
17,COC(=O)C1=C(C(=O)OC)C(c2cc([N+](=O)[O-])ccc2O)c2sc(=O)[nH]c2S1 (stereo not given),-11.4% (inactive)
18,CCOc1ccc(C(C)C)cc1S(=O)(=O)n1nc(C)cc1C,0.47% (inactive)
19,N#Cc1ccc(C(c2nnnn2CCc2ccccc2)N2CCCCCC2)cc1 (stereo not given),16.3% (inactive)
20,O=C(NNC(=O)C1C2CCC(C2)C1C(=O)O)c1ccc(Cl)cc1 (stereo not given),-5.41% (inactive)

row,SMILES,inhibition
1,Oc1ccc(Cl)cc1/C=N/c1nc2ccccc2[nH]1,63% (active)
2,COc1ccc(OCCCn2cccc2/C=C2/C(=N)N3OC(C)=CC3=NC2=O)cc1,21.9% (inactive)
3,CCOC(=O)CNC(=O)N1c2ccccc2Sc2ccccc21,3.23% (inactive)
4,CCCC(=O)Nc1nnc(-c2ccccc2)o1,-6.09% (inactive)
5,COC(=O)c1c(NC(=O)CN2CCN(S(=O)(=O)c3ccccc3[N+](=O)[O-])CC2)sc2c1CCC(C)C2 (stereo not given),76.2% (active)
6,CCCCOc1ccc(C(=O)NCc2ccco2)cc1,-3.02% (inactive)
7,COc1ccccc1CNC(=O)c1cc(=O)c2ccccc2o1,15.9% (inactive)
8,O=C(CSc1nc2ccc(Nc3nc(N4CCOCC4)nc(N4CCOCC4)n3)cc2s1)NCc1ccco1,66% (active)
9,Clc1ccc(N/N=C/c2cccs2)nn1,-2.51% (inactive)
10,CCOc1ccccc1NC(=O)Nc1cc(OC)ccc1OC,-3.92% (inactive)
11,CC(=O)NCCC(=O)Nc1nc(C)c(Cc2ccc3c(c2)OCO3)s1,55.9% (active)
12,CC(C)C(NC(=O)C1CCC(C(C)(C)C)CC1)C(=O)NCCCN1CCCCC1 (stereo not given),4.42% (inactive)
13,O=C(C1CCCO1)N1CCN(C(=S)NC2CC2)CC1 (stereo not given),-5.96% (inactive)
14,COc1ccc(Nc2cc(C)nc(-n3nc(C)cc3C)n2)cc1,28.9% (inactive)
15,CC(CCc1ccccc1)NCC(O)c1cccc([N+](=O)[O-])c1 (stereo not given),59.5% (active)
16,c1ccc(COc2ccccc2CNCc2cccnc2)cc1,75% (active)
17,N#Cc1c(NC(=O)CCCl)sc2c1CCCCC2,-0.81% (inactive)
18,O=c1cc(CO)oc(CN2CCC(Cc3ccccc3)CC2)c1O,-2.15% (inactive)
19,S=C(Nc1ccc2c(c1)OCO2)N1CCCC1,-4.06% (inactive)
20,O=C(Nc1ccc(Sc2ccc(Br)cc2)cc1)c1ccco1,-2.45% (inactive)

row,SMILES,inhibition
1,CCOCCCNC(=O)C(NC(=O)Cc1c[nH]c2ccccc12)c1ccc(OC)cc1 (stereo not given),-7.71% (inactive)
2,O=C(CSc1nncs1)NC1CCCc2ccccc21 (stereo not given),-8.28% (inactive)
3,NS(=O)(=O)c1ccc(NC(=O)/C=C/c2ccccc2Cl)cc1,0.13% (inactive)
4,COc1cccc(NC(=O)C(Sc2nnnn2C)c2ccccc2)c1 (stereo not given),10.5% (inactive)
5,Cc1ccc(NC(=O)NC2CCCCC2)cc1S(=O)(=O)N1CCOCC1,27.4% (inactive)
6,Cc1ccc(/C=N\n2c(-c3ccccc3)n[nH]c2=S)s1,0.81% (inactive)
7,COc1ccc(CNC(=O)COC(=O)/C=C/c2ccc(S(=O)(=O)N3CCOCC3)cc2)cc1,2.59% (inactive)
8,O=C(c1ccccc1)N1CCN(c2ccc([N+](=O)[O-])c(NCc3ccco3)c2)CC1,65.6% (active)
9,C/C(CC(=O)Nc1ccc(C)cc1C)=N\NC(=O)C(C)C,13.4% (inactive)
10,COC(=O)c1ccc(/C=N/OCC(=O)Nc2cc(F)ccc2F)cc1,6.63% (inactive)
11,Cc1ccc(Cl)cc1NC(=O)COC(=O)CC(C)(C)C,34.5% (inactive)
12,COC(=O)Cc1ccc(OCC(=O)Nc2ccc(OC(F)(F)F)cc2)cc1,54.1% (active)
13,O=C(O)/C=C/C(=O)NNc1ccc([N+](=O)[O-])cc1,-9.99% (inactive)
14,O=C(NC1CCCCC1)n1c(=O)oc2cc(S(=O)(=O)N3CCCCC3)ccc21,2.93% (inactive)
15,COc1ccc(S(=O)(=O)N2CCOCC2)cc1C(=O)Nc1nc2ccccc2s1,-3.71% (inactive)
16,CCN1C(=O)/C(=C2\SC(N3CCCCC3)=NC2=O)c2ccccc21,74.1% (active)
17,COc1ccc(N2CCN(C(=O)C3CCN(S(=O)(=O)c4ccc(C)cc4)CC3)CC2)cc1,7.36% (inactive)
18,COC(=O)c1cc(C(=O)N(Cc2ccccc2)c2ccccn2)cc([N+](=O)[O-])c1,8.15% (inactive)
19,O=C(Nc1ccc(S(=O)(=O)Nc2ncccn2)cc1)c1cncc(Br)c1,-5.97% (inactive)
20,COCCNc1nc2nonc2nc1N1CCCC1c1nccs1 (stereo not given),-4.44% (inactive)
